Data: PubChem BioAssay (NCI)
About 83,000 compounds went through this panel and 20% of them were active in at least one assay; those are over-represented in the sample as a whole.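 48-hour exposure, single concentration, 96-well plates; percent growth endpoint where 0 means no net growth. Active: below 10.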 Unmarked numbers belong to inactive results.

Each compound was assayed on A549/ATCC NSCLC (assay: NCI-60 one-dose screen, 48 h (100 = growth as untreated, 0 = no growth, -100 = all killed)). Conditions: 10 µM unless noted.
COc1ccc(/C=C/c2nc3ccccc3c(=O)n2-c2ccc(C#Cc3ccc(C(C)(C)C)cc3)cc2C)c(OC)c1 showed a growth of 91.2%. Cc1cc(O)c2cc3c(O)c(O)ccc3cc2c1 was tested, and the growth was 117%. COc1ccc(-c2nc3ccccc3n3cccc23)cc1 gave a growth of 102%. CCOC(=O)c1cc(C(=O)OCC)c(C)nc1C gave a growth of 101%. In the case of CN1C(=O)N(C)C2C1NN=c1s/c(=C\c3ccc(Br)cc3)c(=O)n12 (stereo not given), the growth is reported as 38.8%. For O=C1OCC2=C1C(c1ccccc1)c1cc3c(cc1N2CCO)OCO3 (stereo not given), the growth was 58.7%. For CCC1N=C(N)N=C(N)N1c1ccc(Cl)cc1 (stereo not given), the growth was 38%. In the case of Cc1cccc(N=NC(=S)NNc2cccc(C)c2)c1, the growth is reported as 105%. In the case of CCn1c(Cc2ccccc2Nc2c(Cl)cccc2Cl)nnc1SCC(=O)Nc1cccc(OC)c1, the growth is reported as 66.1%. For NC(=S)N1N=C(c2ccc(Cl)cc2)CC1c1cc2ccccc2[nH]c1=O (stereo not given), the growth was 110%. With CC(C)c1nc2ccccc2n1CC(=O)N/N=C/c1cccc(O)c1 the growth was 97.5%. With COc1ccc(Oc2nc(Nc3ccc(N4CCOCC4)cc3)ncc2NC(=O)Nc2cccc(OC)c2)cc1 the growth was 41.7%. With Clc1cccc(CNc2c3ccccc3nc3ccccc23)c1 the growth was 27.9%. O=C1OCC2=C1C(c1ccccc1)c1cc3c(cc1N2CCO)CCC3 (stereo not given) showed a growth of 34.6%. C=C1C(=O)O[C@H]2[C@H]1CC/C(COC(=O)NCc1[nH]nc3ccccc13)=C\CC[C@@]1(C)O[C@@H]21 was tested, and the growth was 45.6%.
